According to publication PMC5540273 (PLoS ONE, 2017):

Experiments:
Details in all cases: concentration: 1 μM,replicates: in singlicate; n = 1
ADCK4 = system: ADCK4
AKT1 = system: AKT1
AKT2 = system: AKT2
AKT3 = system: AKT3
ALK = system: ALK
AMPK-alpha1 = system: T1, AMPK-alpha1
T1 construct: gene PRKAA1

AMPK-alpha2 = system: T2, AMPK-alpha2
T2 construct: gene PRKAA2

ANKK1 = system: ANKK1
ARK5 = system: T3, ARK5
T3 construct: gene NUAK1

ASK1 = system: T4, ASK1
T4 construct: gene MAP3K5
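Also: KINOMEscan kinase panel screen.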

SMILES | %Inh (ADCK4) [%] | %Inh (AKT1) [%] | %Inh (AKT2) [%] | %Inh (AKT3) [%] | %Inh (ALK) [%] | %Inh (AMPK-alpha1) [%] | %Inh (AMPK-alpha2) [%] | %Inh (ANKK1) [%] | %Inh (ARK5) [%] | %Inh (ASK1) [%]
CC(=O)c1c(-c2ccncc2)[nH]c(-c2ccncc2)c1C [GW493036] | 46 | 0 | 1 | 28 | 31 | 13 | 0 | 3 | 3 | 17
COc1cc2ncn(-c3cc(OCC4CCCCC4)c(C(N)=O)s3)c2cc1OC [GSK204559] | 11 | 0 | 0 | 0 | 22 | 0 | 27 | 14 | 0 | 14
O=c1[nH]cc(-c2ccc(O)cc2)c2sc(-c3ccncc3)cc12 [GSK1033723] | 16 | 0 | 16 | 97.2 | 0 | 0 | 13 | 10 | 13 | 0
CCCC(=O)Nc1n[nH]c2ncccc12 [SB-601436] | 0 | 0 | 0 | 2 | 0 | 0 | 0 | 13 | 0 | 0
COc1ccc(Nc2nccc(N3CCC(NC(=O)c4cccc(C#N)c4)C3)n2)cc1 (centres unmarked) [GSK1379730] | 9 | 0 | 0 | 0 | 28 | 0 | 0 | 0 | 0 | 0
Cc1ccc(Nc2ccnc(Nc3ccc4c(c3)CS(=O)(=O)C4)n2)cc1O.Cl [GW579362] | 100 | 0 | 0 | 0 | 51 | 10 | 17 | 44 | 25 | 0
NC(=O)c1ccc(-c2cc3ncnc(SCC(=O)O)c3s2)cc1 | 3 | 0 | 0 | 0 | 0 | 0 | 0 | 0 | 0 | 0
NC(=O)Nc1sc(-c2ccc(F)cc2)cc1C(N)=O [GW789449] | 7 | 0 | 0 | 0 | 52 | 25 | 15 | 86 | 0 | 26
